Results reported in PubChem BioAssay (NCI).
About 83,000 compounds went through this panel and 20% of them were active in at least one assay; those are over-represented in the sample as a whole.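 The test compound was applied at a single concentration to cells in 96-well plates for 48 hours, and percent growth was recorded.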 A number with no mark means an inactive call. The source made the active and inactive calls. Rule for the calls: active = growth percent below 10; inactive = the rest.

Columns and labels:
Assay in all cases: NCI-60 one-dose screen, 48 h (100 = growth as untreated, 0 = no growth, -100 = all killed)
Conditions in all cases: 10 µM unless noted
NCI-H23 lung = system: NCI-H23 lung
NCI-H226 lung = system: NCI-H226 lung
NCI-H322M lung = system: NCI-H322M lung
HOP-62 NSCLC = system: HOP-62 NSCLC
NCI-H460 lung = system: NCI-H460 lung
NCI-H522 lung = system: NCI-H522 lung
A549/ATCC NSCLC = system: A549/ATCC NSCLC
786-0 renal = system: 786-0 renal
COLO 205 colon = system: COLO 205 colon
DU-145 prostate = system: DU-145 prostate
MALME-3M melanoma = system: MALME-3M melanoma
MDA-MB-231 breast = system: MDA-MB-231 breast
RXF 393 renal = system: RXF 393 renal
SF-268 CNS = system: SF-268 CNS
SF-295 CNS = system: SF-295 CNS
SF-539 CNS = system: SF-539 CNS
UACC-257 melanoma = system: UACC-257 melanoma
M14 melanoma = system: M14 melanoma
HOP-92 NSCLC = system: HOP-92 NSCLC
K-562 leukemia = system: K-562 leukemia

SMILES | growth (NCI-H23 lung) [%] | growth (NCI-H226 lung) [%] | growth (NCI-H322M lung) [%] | growth (HOP-62 NSCLC) [%] | growth (NCI-H460 lung) [%] | growth (NCI-H522 lung) | growth (A549/ATCC NSCLC) [%] | growth (786-0 renal) [%] | growth (COLO 205 colon) | growth (DU-145 prostate) [%] | growth (MALME-3M melanoma) | growth (MDA-MB-231 breast) [%] | growth (RXF 393 renal) | growth (SF-268 CNS) [%] | growth (SF-295 CNS) [%] | growth (SF-539 CNS) | growth (UACC-257 melanoma) | growth (M14 melanoma) [%] | growth (HOP-92 NSCLC) [%] | growth (K-562 leukemia) [%]
OC(c1cccc(C(F)(F)F)c1)c1cnccc1NC1CCCCC1 (stereo unspecified) | 60.9 | 82.9 | 90.2 | 87.4 | 82.8 | 82.4% | 75.8 | 73.7 | -39.9% (active) | 85 | 83.2% | 66.1 | 78.8% | 89.6 | 81 | 91.7% | 87% | 87.9 |  | 
COc1ccc(/C=C2\COc3ccc(-c4ccccc4)cc3C2=O)c(OC)c1 | 77.9 | 86.6 | 90.2 | 120 | 83.4 | 39.7% |  | 83.2 | 124% | 102 | 91.6% | 93 | 83% | 97.7 | 190 | 97.3% | 82.8% | 92.6 |  | 
C=C1C(=O)O[C@H]2[C@H]1CC/C(CNS(=O)(=O)c1cccc3ccccc13)=C\CC[C@@]1(C)O[C@@H]21 | 57.9 | 57.8 | 91.2 | 94.9 |  | -63.9% (active) | 83.5 | 26.1 | 8.89% (active) | 25.5 | -18.4% (active) | 43.6 | -14.9% (active) | 58 | 82.2 | 49.2% | 70.4% | 31.7 | 12.1 | 
Cc1c(C(=O)NCCC(=O)NO)sc2ncnc(Nc3ccc(F)c(Cl)c3)c12 | 101 | 104 | 108 | 105 |  | 95.6% | 104 | 105 | 117% | 111 | 113% | 103 | 102% | 96.5 | 96.1 | 98% | 99.7% | 105 | 118 | 113
CCNC(=O)Oc1ccc(/C(=C(\C)c2ccccc2)c2ccc(OCCCN(C)C)cc2)cc1 | 75.8 | 99.2 | 80.7 | 87.4 |  | 86.4% | 78.9 | 64.2 | 54.5% | 92.5 | 40.9% | 76.6 | 76.1% | 72.1 | 52.4 | 65.8% | 3.23% (active) | 19.7 | 69.4 | 14.4
O=C1Nc2cc(-c3ccc(NC(=O)C4CC4)cc3)ccc2/C1=C/c1ccc[nH]1 | 61.3 | 101 | 86.2 | 104 |  | 92.5% | 107 | 105 | 117% | 105 | 98.5% | 99.5 | 108% | 104 | 101 | 90.7% | 116% | 99.3 | 129 | 98.4
CCOC(=O)c1cc(C(=O)c2cc(OC)cc(OC)c2)n2ccc3ccccc3c12 | 81.5 | 91.8 | 91.1 | 70.7 | 101 | 83.3% | 77.9 |  | 115% | 100 | 99.1% | 80.1 | 61.5% | 78.1 | 94.9 | 74.1% | 93.4% | 105 |  | 98.7
N#C/C(=C\c1c(-c2ccccc2)[nH]c2ccccc12)C(=O)c1ccc(Cl)cc1 | 36.9 | 69 | 61.8 | 41.4 |  | 35.3% | 48.8 | 44.6 | 41.6% | 28.3 | 37.2% | 49.9 | 29.2% | 51.4 | 32.1 | -39.7% (active) | 68.2% | 41 | 55.2 | 
